Rows were chosen to be rich in hits. Some 3.9% of all compounds tested hit in one or more screens of this group.
Tb PFK inh: qHTS Assay to Find Inhibitors of T. brucei phosphofructokinase | ATP-dependent 6-phosphofructokinase (Trypanosoma brucei brucei), O15648 | T. brucei PFK, ADP-Glo luminescence | Potency, µM (top dose mostly 57.5 µM), for the others: at the highest dose activity, negative = inhibition, usual class: inhibitors | actives 0.17% (n = 330,000);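 also: 0% = uninhibited 1x PFK enzyme wells and -100% = no-enzyme wells; nearly all actives have a fitted effect of over 60% in size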
Target sequence (O15648 whole entry, looked up): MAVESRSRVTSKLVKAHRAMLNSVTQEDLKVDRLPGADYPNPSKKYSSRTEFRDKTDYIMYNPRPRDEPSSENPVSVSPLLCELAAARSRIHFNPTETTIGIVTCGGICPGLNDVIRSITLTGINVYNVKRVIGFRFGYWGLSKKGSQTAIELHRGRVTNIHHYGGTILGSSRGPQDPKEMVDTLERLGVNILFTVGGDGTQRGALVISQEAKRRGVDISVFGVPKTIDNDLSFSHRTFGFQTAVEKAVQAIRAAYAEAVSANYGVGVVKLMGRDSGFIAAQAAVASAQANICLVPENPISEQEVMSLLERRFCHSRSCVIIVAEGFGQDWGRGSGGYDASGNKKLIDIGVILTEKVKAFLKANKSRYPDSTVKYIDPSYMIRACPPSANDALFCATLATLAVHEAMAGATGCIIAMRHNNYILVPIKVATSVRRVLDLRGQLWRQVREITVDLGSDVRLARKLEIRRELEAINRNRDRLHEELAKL
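Compounds were pin-transferred as a titration series up to 57 uM into substrate buffer (0.5 mM F6P, 0.1 mM ATP, pH 8.0), then 1.25 nM PFK was added and reactions ran 45 min before ADP-Glo detection.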
PLK1 PBD inh: qHTS for Inhibitors of PLK1-PDB (polo-like kinase 1 - polo-box domain): Primary Screen; actives 2.8% (n = 360,000); Plk1 PBD binding of FITC phosphopeptide, fluorescence polarization; Potency, µM, for the others: max response, negative = inhibition, usual class: inhibitors; also: series mostly up to about 57 µM; % is scaled to controls: 0 for no effect and ±100 for the full control effect; nearly all actives have a fitted effect of over 65% in size
BRCA1 expr act: qHTS Assay to Identify Small Molecule Activators of BRCA1 Expression | actives 1.1% (n = 380,000) | AID 624202, 2012 | MCF7-BRCA1-FFLuc reporter, luminescence, 48 h; response scale: scaled: vehicle 0%, 10 µM genistein 100% | Potency, µM (titrated, usually from 46.1 µM), for the others: at the highest dose activation, actives largely listed as activators; also: nearly all actives have a fitted effect of over 80% in size
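Activators of BRCA1 expression were detected as increased firefly luciferase luminescence in engineered MCF7 cells after 48 h compound incubation. Signals were scaled to genistein 10 microM as full activation.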
VDR inhibitor: Inhibitors of the vitamin D receptor (VDR): qHTS; Vitamin D3 receptor (Homo sapiens), P11473; VDR-SRC2-3 peptide fluorescence polarization, 2 h; Potency, µM, for inactives: max response, negative = inhibition, hits mostly inhibitors; actives 0.93% (n = 400,000); AID 504847, 2011; also: % is scaled to controls: 0 for no effect and ±100 for the full control effect
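Fluorescence polarization assay measuring small-molecule disruption of VDR binding to the coregulator peptide SRC2-3. Compounds were pin-transferred (23 nl) into the reagent mix and incubated 2 h at room temperature before reading.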
Active calls of the source: *; u = inconclusive; x = no result given; [ ] = remark or other dose. Calls follow the shape of the dose curve; as a rule, active = well fitted curve in the direction sought with a large enough effect; inconclusive = small, poorly fitted or top-dose-only effect, or another doubt; inactive = no such curve, though single readings can be large; an effect the other way counts as inactive or inconclusive. Potency is read from the fitted curve at half-maximal effect.

SMILES	Tb PFK inh	PLK1 PBD inh	BRCA1 expr act	VDR inhibitor
S=c1[nH]nc(COc2ccccc2)n1/N=C/c1ccc(Cl)cc1	-15%	27µM*	-23%	u
COc1ccc(C2=C(N3CCN(c4cccc(C)c4)C(C)C3)c3ccccc3C2=O)cc1 (stereo not given)	x	x	x	4%
CC(=O)Oc1ccc2oc(-c3ccccc3)c(C(N)=O)c2c1	-2%	27µM*	16%	u
O=C(NCC(=O)N(c1ccc(Cl)cc1)C(C(=O)NC1CCCC1)c1ccncc1)c1ccco1 (stereo not given)	0%	-6%	-17%	11%
Cc1ccc(NC(=O)Cn2c(=O)n(Cc3nc(-c4ccccc4)no3)c(=O)c3cc4c(cc32)OCO4)cc1C	x	x	x	0%
COc1cccc(C(C(=O)NC2CCCC2)N(C(=O)c2csnn2)C2CC2)c1 (stereo not given)	0%	-13%	-7%	-20%
CN(CC(=O)Nc1ccc(N2CCOCC2)cc1)Cc1c(O)ccc2ccccc12	-7%	4.7µM*	-19%	28µM*
N/C(=N\OC(=O)c1ccccc1Cl)c1ccccn1	u	-1%	-45%	8%
Cc1nn(CC(O)c2ccccc2)c(C)c1Br (stereo not given)	-3%	0%	-1%[1.84 µM]	25%
Cc1nn(-c2ccccc2)c(N)c1Sc1ccc([N+](=O)[O-])cc1	-16%	12µM*	-5%	u
CC(=O)Cc1nsc(Nc2ccc(Cl)cc2)n1	2%	-5%	10µM*	-5%
CCN(CC)C(=O)c1ccc(NS(=O)(=O)c2ccc3[nH]c(=O)[nH]c3c2)cc1	0%	4%	8%	-6%
Cc1ccc2cc(NC(=O)Cc3ccccc3)ccc2n1	-4%	-5%	4.5µM*	-11%
Cc1cc(NC(=O)COc2ccc3oc4ccccc4c3c2)no1	-2%	30µM*	-29%	-22%
O=S(=O)(/N=C/c1c(O)ccc2ccccc12)c1ccccc1	3%	15µM*	-14%	-4%
CCN(CC)CCNC(=O)c1cc2c(-c3ccc(Cl)cc3)nn(C)c2s1	0%	-6%	-75%	-21%
CC(C)(C)[C@@H]1CCC(=O)N(CC[C@H](Sc2ccc(Br)cc2)c2ccccc2)CC1	1%	-22%	-18%	-26%
Cc1[nH]c2ccccc2c1/C=C(\C#N)C(=O)NCc1ccccc1	-1%	1%	-13%	-2%
N#Cc1c(SCc2c(Cl)cccc2Cl)nc(N)[nH]c1=S	0%	30µM*	0%	u
COc1ccc(C2=CC(c3cc(OC)c(OC)c(OC)c3)NC(=S)N2)cc1 (stereo not given)	2%	12µM*	-40%	-12%
N=C(N)S/C=C\C(=O)O	x	x	x	28µM*
Cc1cccc(OCC(O)CN2C(C)(C)CC(O)CC2(C)C)c1 (stereo not given)	x	9.5µM*	0%	-8%
O=C1C(=O)c2ncccc2-c2cccnc21	x	x	x	1.3µM*
CCOC(=O)c1c(C)[nH]c(C)c1S(=O)(=O)N(C)CC(=O)Nc1ccc(CC)cc1	x	x	-10%	-1%
Cc1nn(C(=O)c2cccc(Cl)c2)c(C)c1S(=O)(=O)N1CCOCC1	x	x	26%	12%
SMILES	Tb PFK inh	PLK1 PBD inh	BRCA1 expr act	VDR inhibitor
CCOc1ccc(CCNC(=O)CCCc2nnc3n(CC)c(=O)c4sccc4n23)cc1OCC	x	x	x	1%
COc1cc2c(cc1NC(=O)c1ccccc1-c1ccccc1C(=O)O)-c1ccccc1C2	x	42µM*	-5%	x
Cc1cccnc1Nc1nc(-c2ccc(F)cc2)cs1	0%	-9%	23%	9%
COc1ccc(NC(=O)c2oc3ccccc3c2NC(=O)c2cc(C)cc(C)c2)c(OC)c1	x	x	-2%	9%
COc1ccc2nc(NC(=O)CSc3nnc(-c4ccoc4C)n3C)sc2c1	-3%	-4%	5.6µM*	-3%
N#Cc1c(-c2ccccc2)nc(SCc2cccc(Cl)c2)[nH]c1=O	-7%	27µM*	-3%	-9%
Nc1ccccc1SC/C=C/CSc1ccccc1N	-9%	12µM*	-7%	-23%
O=C(Cc1ccc2ccccc2c1)NO	x	x	0%	x
COc1cc(/C=C/C(C)=O)cc(OC)c1OC	-3%	30µM*	-38%	-12%
CCN(CC)c1nc(N)c2c(N)n(-c3ccccc3C)c(=S)c(C#N)c2c1C#N	4%	27µM*	4%	u
Cc1ccc([C@@H]2CC=C(C(=O)O)[C@H](c3ccc(Cl)cc3)N2S(=O)(=O)c2ccccc2C)cc1	-2%	21µM*	3%	-14%
CCCC/C=C1/CCC(CN(C)C)C1=O (stereo not given)	x	12µM*	-62%	u
O=C(COC(=O)c1ccco1)Nc1ccccc1[N+](=O)[O-]	1%	-6%	0%	-21%
Cc1ccc(NC2CCCN(C(=O)CSc3ccccn3)C2)cc1C (stereo not given)	1%	24µM*	-11%	u
CN(CC(=O)Nc1cccc(F)c1)C(=O)c1cc(-c2ccco2)nc2ccccc12	-22%	34µM*	4%	u
Cc1c(Cl)cccc1NC(=S)NC1CC1	-4%	-4%	-21%	-25%
COc1ccccc1OCCn1nnc2ccccc21	5%	-4%	u	-12%
Cc1nc2c(C)cccc2cc1C(=O)N/N=C/c1ccc(C(=O)O)cc1	-3%	30µM*	35%	-7%
N#CC(=C1NC(=O)c2ccccc21)c1nc2ccccc2n1CCO	x	-10%	24%	x
CCOC(=O)c1ccc(N2Cc3ccccc3C2)cc1O	-4%	-8%	13µM*	1%
CSCC[C@H](NC(=O)c1ccc(NC[C@@H](N)CS)cc1-c1ccccc1)C(=O)O	x	x	x	7.9µM*
Cc1ccc2c(c1)-n1c(nc3ccc(C)cc3c1=O)C(Cc1ccccc1)NC2=O (stereo not given)	5%	x	x	x
Cc1nn(-c2ccccc2)c2c1C(c1ccc([N+](=O)[O-])cc1)C(C#N)=C(N)O2 (stereo not given)	-3%	u	-8%	u
O=C(O)/C(=C\c1ccc2ccccc2c1)c1cccc2ccccc12	x	21µM*	1%	-29%
Cc1c(C(=O)Nc2ccc3c4c(cccc24)CC3)cccc1[N+](=O)[O-]	-6%	27µM*	-49%	3%
CCCCCC(=O)Cc1cc(O)cc2c1C(=O)Oc1cc(O)c(C(=O)O)c(CCCCC)c1O2	0%	24µM*	-11%	u
O=S(=O)(c1ccccc1)N1CCC2(CCCN(c3cccc(-c4ccccc4)c3)C2)CC1	x	x	x	-19%
CCOc1ccc(NC(=O)c2sc3nc(N4CCOCC4)c4c(c3c2N)CCCC4)cc1	1%	30µM*	-2%	-27%

Assay outcomes as filed in PubChem.
